The values below come from paper PMC7862700, “An all-to-all approach to the identification of sequence-specific readers for epigenetic DNA modifications on cytosine”.

Holding throughout (experiment): DAPPL (digital affinity profiling via proximity ligation, sequencing); 10 mM Tris-HCl pH 7.5, 50 mM NaCl, 1 mM DTT, 4% glycerol, room temperature, 30 min; GST-TFs on glutathione beads, 16-mer random dsDNA library, 0.1% formaldehyde crosslink after washing; high values mean tight binding
What all share (details): protein: recombinant; tags: N-terminal GST; dsDNA, one strand shown

For one assay, the target named is T1, FLI1 (Homo sapiens, UniProt Q01543 1-452).
T1 sequence: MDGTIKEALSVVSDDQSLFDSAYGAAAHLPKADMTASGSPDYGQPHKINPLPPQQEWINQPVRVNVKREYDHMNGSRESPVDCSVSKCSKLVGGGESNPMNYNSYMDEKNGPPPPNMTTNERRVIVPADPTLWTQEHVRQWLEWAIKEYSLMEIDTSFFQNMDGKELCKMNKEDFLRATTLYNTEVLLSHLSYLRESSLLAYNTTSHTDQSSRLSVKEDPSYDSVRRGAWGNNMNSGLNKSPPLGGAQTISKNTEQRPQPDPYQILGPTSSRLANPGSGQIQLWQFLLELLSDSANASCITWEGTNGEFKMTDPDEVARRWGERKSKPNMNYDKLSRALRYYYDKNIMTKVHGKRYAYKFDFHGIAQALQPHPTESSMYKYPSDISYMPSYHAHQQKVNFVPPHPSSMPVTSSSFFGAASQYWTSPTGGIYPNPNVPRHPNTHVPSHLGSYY
The essentials:
(§1)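 Binding signal is defined as a hexamer's read frequency for one factor over its frequency for the tag-only sample. To obtain reads, GST-fused human transcription factors were expressed in yeast, captured on glutathione beads, barcoded with DNA and pooled with that sample. Pools met 200 nmole of a 16-mer random double-stranded DNA library in Tris/NaCl/DTT/glycerol buffer for 30 min at room temperature before washing, 0.1% formaldehyde crosslinking, proximity ligation (BsaI/T4 ligase, 1 h, 37 °C), PCR and Illumina NextSeq500 sequencing.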

The target of the next assay is T2, ELK1 (Homo sapiens, UniProt P19419 1-428).
T2 sequence: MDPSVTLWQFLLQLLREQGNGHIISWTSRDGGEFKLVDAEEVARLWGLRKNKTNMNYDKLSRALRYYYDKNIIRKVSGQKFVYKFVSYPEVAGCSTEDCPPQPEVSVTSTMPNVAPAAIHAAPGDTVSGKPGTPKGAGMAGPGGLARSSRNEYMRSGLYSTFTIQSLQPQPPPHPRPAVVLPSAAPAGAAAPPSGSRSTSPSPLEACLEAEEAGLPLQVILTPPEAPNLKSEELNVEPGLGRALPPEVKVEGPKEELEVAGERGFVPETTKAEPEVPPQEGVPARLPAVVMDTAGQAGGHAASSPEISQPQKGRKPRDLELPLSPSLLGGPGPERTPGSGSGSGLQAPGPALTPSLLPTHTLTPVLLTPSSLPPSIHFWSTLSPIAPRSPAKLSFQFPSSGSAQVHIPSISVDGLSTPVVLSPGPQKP
The essentials: as §1

The target in the next assay is T3, GABPA (Homo sapiens, UniProt Q06546 1-454).
T3 sequence: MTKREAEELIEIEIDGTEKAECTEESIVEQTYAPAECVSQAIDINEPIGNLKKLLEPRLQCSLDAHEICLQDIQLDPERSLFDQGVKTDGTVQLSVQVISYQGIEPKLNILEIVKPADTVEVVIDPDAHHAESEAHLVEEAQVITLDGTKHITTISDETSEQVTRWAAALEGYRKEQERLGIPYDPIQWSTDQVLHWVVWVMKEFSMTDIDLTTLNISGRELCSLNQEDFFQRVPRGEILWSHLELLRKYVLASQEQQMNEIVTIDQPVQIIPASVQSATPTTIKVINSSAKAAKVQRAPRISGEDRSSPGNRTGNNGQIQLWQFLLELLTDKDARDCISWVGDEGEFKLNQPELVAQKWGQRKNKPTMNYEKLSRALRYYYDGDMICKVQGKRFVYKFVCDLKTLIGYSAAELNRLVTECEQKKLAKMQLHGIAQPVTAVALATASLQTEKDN
Summed up:
as §1

The target in a further assay is T4, ERG (Homo sapiens, UniProt P11308 1-479).
T4 sequence: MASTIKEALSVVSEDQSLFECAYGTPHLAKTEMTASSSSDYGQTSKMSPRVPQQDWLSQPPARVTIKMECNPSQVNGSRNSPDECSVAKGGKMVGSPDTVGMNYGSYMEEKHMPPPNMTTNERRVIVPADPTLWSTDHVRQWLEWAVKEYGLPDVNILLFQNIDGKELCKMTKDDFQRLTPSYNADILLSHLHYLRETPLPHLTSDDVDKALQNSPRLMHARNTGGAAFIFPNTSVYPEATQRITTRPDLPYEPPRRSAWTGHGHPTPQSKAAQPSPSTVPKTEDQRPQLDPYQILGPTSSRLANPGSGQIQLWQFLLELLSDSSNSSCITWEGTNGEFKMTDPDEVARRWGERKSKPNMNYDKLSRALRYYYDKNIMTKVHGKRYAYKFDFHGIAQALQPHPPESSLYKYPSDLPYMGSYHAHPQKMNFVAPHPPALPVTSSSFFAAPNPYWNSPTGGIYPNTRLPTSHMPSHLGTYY
Summed up: as §1

The next assay concerns the target ELF1 (Homo sapiens, UniProt P32519 1-619). The essentials:
as §1

The target in another assay is T5, EHF (Homo sapiens, UniProt Q9NZC4 1-300).
T5 sequence: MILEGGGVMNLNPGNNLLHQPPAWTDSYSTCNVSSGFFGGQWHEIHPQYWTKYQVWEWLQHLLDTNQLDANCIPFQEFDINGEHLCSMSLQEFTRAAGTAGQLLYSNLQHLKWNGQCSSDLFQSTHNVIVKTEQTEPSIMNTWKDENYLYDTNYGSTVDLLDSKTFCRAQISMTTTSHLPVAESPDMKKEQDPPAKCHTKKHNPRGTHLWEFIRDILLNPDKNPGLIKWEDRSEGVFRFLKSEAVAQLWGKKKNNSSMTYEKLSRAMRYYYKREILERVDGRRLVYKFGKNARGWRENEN
The essentials: as §1

A further assay addresses SPI1 (Homo sapiens, UniProt P17947 1-270). Summed up:
as §1

For a further assay, the target named is SPIB (Homo sapiens, UniProt Q01892 1-262). The essentials: as §1
Sequence of SPIB (Q01892 whole entry): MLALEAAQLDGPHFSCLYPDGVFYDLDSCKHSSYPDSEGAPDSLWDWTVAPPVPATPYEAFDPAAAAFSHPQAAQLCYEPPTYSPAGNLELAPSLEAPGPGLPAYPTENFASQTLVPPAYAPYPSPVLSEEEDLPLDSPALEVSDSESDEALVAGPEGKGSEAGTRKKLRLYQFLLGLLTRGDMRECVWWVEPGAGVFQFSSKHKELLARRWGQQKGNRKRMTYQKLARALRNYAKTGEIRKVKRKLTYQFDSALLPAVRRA
For another assay, the target named is T6, ELK3 (Homo sapiens, UniProt P41970 1-407).
T6 sequence: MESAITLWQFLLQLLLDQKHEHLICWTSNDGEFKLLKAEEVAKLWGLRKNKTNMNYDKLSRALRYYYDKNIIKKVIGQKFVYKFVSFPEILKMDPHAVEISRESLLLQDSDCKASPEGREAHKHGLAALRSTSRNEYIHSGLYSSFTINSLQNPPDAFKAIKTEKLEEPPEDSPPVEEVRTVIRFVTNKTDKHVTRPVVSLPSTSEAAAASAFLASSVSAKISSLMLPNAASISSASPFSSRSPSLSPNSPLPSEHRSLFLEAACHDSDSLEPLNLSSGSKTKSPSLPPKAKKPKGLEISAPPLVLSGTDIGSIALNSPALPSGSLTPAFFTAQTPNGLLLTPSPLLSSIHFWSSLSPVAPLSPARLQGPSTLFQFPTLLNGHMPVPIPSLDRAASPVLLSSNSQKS
Summed up:
as §1

Sequence of ELF1 (P32519 whole entry): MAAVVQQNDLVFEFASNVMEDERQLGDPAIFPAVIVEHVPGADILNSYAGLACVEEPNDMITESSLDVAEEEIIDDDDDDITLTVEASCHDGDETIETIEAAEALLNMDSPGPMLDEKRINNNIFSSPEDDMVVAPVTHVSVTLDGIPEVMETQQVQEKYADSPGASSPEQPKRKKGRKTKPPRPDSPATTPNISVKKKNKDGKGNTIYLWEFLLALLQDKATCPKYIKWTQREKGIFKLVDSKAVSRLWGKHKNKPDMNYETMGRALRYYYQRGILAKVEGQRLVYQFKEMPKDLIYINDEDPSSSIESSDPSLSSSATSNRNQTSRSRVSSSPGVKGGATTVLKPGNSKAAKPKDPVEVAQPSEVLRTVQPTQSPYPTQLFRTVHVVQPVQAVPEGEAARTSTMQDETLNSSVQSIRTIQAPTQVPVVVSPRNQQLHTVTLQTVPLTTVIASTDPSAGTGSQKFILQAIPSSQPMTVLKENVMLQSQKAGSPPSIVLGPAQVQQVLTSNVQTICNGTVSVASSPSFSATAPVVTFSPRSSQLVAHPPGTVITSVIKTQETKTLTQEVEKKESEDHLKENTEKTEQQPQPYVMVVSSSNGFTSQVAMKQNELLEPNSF

As to TATAGG, the binding signal was 1.14 fold enrichment (6-mer frequency, TF over GST control) with FLI1; 1.06 fold enrichment (6-mer frequency, TF over GST control) with ELK1; 1.19 fold enrichment (6-mer frequency, TF over GST control) with GABPA; 1.18 fold enrichment (6-mer frequency, TF over GST control) in the assay with ERG; 1.15 fold enrichment (6-mer frequency, TF over GST control) with ELF1; 1.28 fold enrichment (6-mer frequency, TF over GST control) in the assay with EHF. Moreover, the binding signal was 1.23 fold enrichment (6-mer frequency, TF over GST control) with SPI1; 1.27 fold enrichment (6-mer frequency, TF over GST control) with SPIB; 1.08 fold enrichment (6-mer frequency, TF over GST control) with ELK3.
For TTCCCA, the binding signal is 1.18 fold enrichment (6-mer frequency, TF over GST control) in the assay with FLI1; 1.3 fold enrichment (6-mer frequency, TF over GST control) in the assay with ELK1; 1.2 fold enrichment (6-mer frequency, TF over GST control) with GABPA; 1.3 fold enrichment (6-mer frequency, TF over GST control) in the assay with ERG; 1.3 fold enrichment (6-mer frequency, TF over GST control) in the assay with ELF1; 1.34 fold enrichment (6-mer frequency, TF over GST control) in the assay with EHF. For the same sequence, the binding signal was 1.28 fold enrichment (6-mer frequency, TF over GST control) with SPI1; 1.34 fold enrichment (6-mer frequency, TF over GST control) in the assay with SPIB; 1.17 fold enrichment (6-mer frequency, TF over GST control) with ELK3.
Regarding CATATA, the binding signal was 1.17 fold enrichment (6-mer frequency, TF over GST control) with FLI1; 1.07 fold enrichment (6-mer frequency, TF over GST control) with ELK1; 1.14 fold enrichment (6-mer frequency, TF over GST control) with GABPA; 1.08 fold enrichment (6-mer frequency, TF over GST control) with ERG; 1.12 fold enrichment (6-mer frequency, TF over GST control) with ELF1; 1.06 fold enrichment (6-mer frequency, TF over GST control) with EHF. Also, the binding signal in the assay with SPI1 was 1.06 fold enrichment (6-mer frequency, TF over GST control); with SPIB, 1.06 fold enrichment (6-mer frequency, TF over GST control); with ELK3 it was 1.22 fold enrichment (6-mer frequency, TF over GST control).
For the sequence ATCCTC, the binding signal is 1.48 fold enrichment (6-mer frequency, TF over GST control) with FLI1; 1.47 fold enrichment (6-mer frequency, TF over GST control) with ELK1; 1.55 fold enrichment (6-mer frequency, TF over GST control) with GABPA; 1.52 fold enrichment (6-mer frequency, TF over GST control) with ERG; 1.48 fold enrichment (6-mer frequency, TF over GST control) in the assay with ELF1; 1.39 fold enrichment (6-mer frequency, TF over GST control) with EHF. The binding signal in the assay with SPI1 was 1.51 fold enrichment (6-mer frequency, TF over GST control); with SPIB, 1.41 fold enrichment (6-mer frequency, TF over GST control); in the assay with ELK3 it was 1.36 fold enrichment (6-mer frequency, TF over GST control).
On to CTAGCA, for which the binding signal with FLI1 is 1.28 fold enrichment (6-mer frequency, TF over GST control); with ELK1, 1.26 fold enrichment (6-mer frequency, TF over GST control); with GABPA, 1.2 fold enrichment (6-mer frequency, TF over GST control); in the assay with ERG it was 1.18 fold enrichment (6-mer frequency, TF over GST control); with ELF1, 1.26 fold enrichment (6-mer frequency, TF over GST control); with EHF, 1.23 fold enrichment (6-mer frequency, TF over GST control). For the same sequence, the binding signal in the assay with SPI1 is 1.14 fold enrichment (6-mer frequency, TF over GST control); in the assay with SPIB it was 1.24 fold enrichment (6-mer frequency, TF over GST control); with ELK3, 1.33 fold enrichment (6-mer frequency, TF over GST control).
TCACTT: the binding signal in the assay with FLI1 was 1.56 fold enrichment (6-mer frequency, TF over GST control); with ELK1, 1.78 fold enrichment (6-mer frequency, TF over GST control); in the assay with GABPA, 1.52 fold enrichment (6-mer frequency, TF over GST control); in the assay with ERG, 1.8 fold enrichment (6-mer frequency, TF over GST control); with ELF1, 1.66 fold enrichment (6-mer frequency, TF over GST control); with EHF, 1.67 fold enrichment (6-mer frequency, TF over GST control). Moreover, the binding signal in the assay with SPI1 is 2.11 fold enrichment (6-mer frequency, TF over GST control); with SPIB, 1.82 fold enrichment (6-mer frequency, TF over GST control); with ELK3, 1.69 fold enrichment (6-mer frequency, TF over GST control).
Regarding ATACAC, the binding signal with FLI1 was 1.18 fold enrichment (6-mer frequency, TF over GST control); with ELK1, 1.19 fold enrichment (6-mer frequency, TF over GST control); with GABPA, 1.25 fold enrichment (6-mer frequency, TF over GST control); with ERG it was 1.25 fold enrichment (6-mer frequency, TF over GST control); in the assay with ELF1, 1.19 fold enrichment (6-mer frequency, TF over GST control); with EHF, 1.22 fold enrichment (6-mer frequency, TF over GST control). Besides, the binding signal with SPI1 was 1.23 fold enrichment (6-mer frequency, TF over GST control); with SPIB, 1.23 fold enrichment (6-mer frequency, TF over GST control); with ELK3 it was 1.21 fold enrichment (6-mer frequency, TF over GST control).
Regarding AAAACA, the binding signal with FLI1 was 1.35 fold enrichment (6-mer frequency, TF over GST control); in the assay with ELK1, 1.22 fold enrichment (6-mer frequency, TF over GST control); with GABPA, 1.35 fold enrichment (6-mer frequency, TF over GST control); with ERG, 1.34 fold enrichment (6-mer frequency, TF over GST control); in the assay with ELF1, 1.31 fold enrichment (6-mer frequency, TF over GST control); with EHF it was 1.31 fold enrichment (6-mer frequency, TF over GST control). Moreover, the binding signal was 1.36 fold enrichment (6-mer frequency, TF over GST control) with SPI1; 1.24 fold enrichment (6-mer frequency, TF over GST control) with SPIB; 1.28 fold enrichment (6-mer frequency, TF over GST control) with ELK3.
